This passage reports cytotoxicity call results from the antibiotic and cytotoxicity screens of Wong et al. (2023).

Molecules are shown by their SMILES. About 3,300 (8.5%) of roughly 39,000 compounds were called active. The entries come from a sample that favours actives as a whole.

The test has as its system HepG2. As to the kind of experiment: cytotoxicity call (relative viability < 0.9). As to conditions: 10 µM.
With `Cc1ccc(S(=O)(=O)N(C)C[C@H]2OCCCC[C@@H](C)Oc3ccc(NC(=O)NC4CCCCC4)cc3C(=O)N([C@@H](C)CO)C[C@H]2C)cc1`, the cytotoxicity call was “inactive”.

Turning to `CC(C)(C)c1nc[nH]c1/C=c1\[nH]c(=O)/c(=C/c2ccccc2)[nH]c1=O`, the cytotoxicity call is “inactive”.

As to `C[C@H](CO)N1C[C@H](C)[C@@H](CN(C)CC2CCCCC2)OCCCC[C@H](C)Oc2ccc(NS(=O)(=O)c3ccc(F)cc3)cc2C1=O`, the cytotoxicity call is “inactive”.

Regarding `C[C@@H]1CN([C@H](C)CO)C(=O)c2cc(NS(=O)(=O)c3cn(C)cn3)ccc2O[C@@H](C)CCCCO[C@@H]1CN(C)S(=O)(=O)c1ccc(F)cc1`, the cytotoxicity call was “inactive”.

With `Cn1cnc(CCNC(=O)C[C@@H]2CC[C@H]3[C@@H](COC[C@H](O)CN3C(=O)Nc3ccc(Cl)cc3)O2)c1`, the cytotoxicity call was “inactive”.

For the compound `C[C@@H]1CN([C@H](C)CO)C(=O)c2cc(NC(=O)Nc3ccc(F)cc3)ccc2O[C@@H](C)CCCCO[C@H]1CN(C)S(=O)(=O)c1ccc(F)cc1`, the cytotoxicity call was “active”.

Consider `C[C@@H]1CCCCO[C@@H](CN(C)C(=O)CCCN(C)C)[C@@H](C)CN([C@@H](C)CO)C(=O)c2cc(N(C)C)ccc2O1`, for which the cytotoxicity call is “inactive”.

With `COc1ccc(CN(C)C[C@H]2Oc3c(NS(C)(=O)=O)cccc3C(=O)N([C@@H](C)CO)C[C@H]2C)cc1`, the cytotoxicity call is “inactive”.

Turning to `C[C@@H]1CN([C@H](C)CO)C(=O)Cc2cc(NC(=O)NC3CCCCC3)ccc2O[C@H]1CN(C)Cc1ccc(C(=O)Nc2ccccc2N)cc1`, the cytotoxicity call was “inactive”.

In the case of `CNC(=O)Cn1c(=O)c2c(OC)ccnc2n(C)c1=O`, the cytotoxicity call was “inactive”.

Take `Cc1nc(CSCc2ccc(Cl)cc2Cl)cs1`: the cytotoxicity call was “inactive”.

For the compound `C[C@H](CO)N1C[C@H](C)[C@H](CN(C)C(=O)Nc2cccc3ccccc23)Oc2ccc(NC(=O)Nc3ccccc3)cc2CC1=O`, the cytotoxicity call is “inactive”.

In the case of `COc1ccc(NC(=O)Nc2cccc3c2O[C@H](CN(C)C(=O)Nc2ccc(C(F)(F)F)cc2)[C@H](C)CN([C@H](C)CO)C3=O)cc1`, the cytotoxicity call was “inactive”.

Take `Cc1cc(C(=O)Nc2cccc3c2O[C@@H](CN(C)Cc2ccncc2)[C@@H](C)CN([C@H](C)CO)C3=O)n(C)n1`: the cytotoxicity call is “inactive”.

For the compound `C=CC[C@@H](CC(=O)N[C@H](CO)Cc1ccccc1)C(=O)N[C@H](COC(=O)[C@@H](CC=C)Cc1ccc(F)cc1)Cc1c[nH]c2ccccc12`, the cytotoxicity call is “inactive”.

Consider `C[C@H]1CN([C@@H](C)CO)C(=O)Cc2cc(NC(=O)Nc3ccc(C(F)(F)F)cc3)ccc2O[C@@H]1CN(C)C(=O)Nc1ccccc1`, for which the cytotoxicity call was “inactive”.

For `C[C@H](CO)N1C[C@H](C)[C@H](CN(C)S(=O)(=O)c2ccc(Cl)cc2)OCCCC[C@H](C)Oc2ccc(NC(=O)Cc3ccccc3)cc2C1=O`, the cytotoxicity call was “inactive”.

In the case of `C[C@H](CO)N1C[C@H](C)[C@@H](CN(C)Cc2ccc(-c3ccccc3)cc2)Oc2ccc(NS(=O)(=O)c3ccc(Cl)cc3)cc2CC1=O`, the cytotoxicity call is “inactive”.

With `CC(C)NC(=O)Nc1ccc2c(c1)CC(=O)N([C@H](C)CO)C[C@@H](C)[C@@H](CN(C)S(=O)(=O)c1ccccc1)O2`, the cytotoxicity call is “inactive”.

Consider `C[C@H](CO)N1C[C@H](C)[C@@H](CN(C)C(=O)Nc2ccc(C(F)(F)F)cc2)Oc2ccc(NC(=O)Cn3cnnn3)cc2CC1=O`, for which the cytotoxicity call was “inactive”.

`CN(C)CCCNC(=O)C[C@@H]1CC[C@@H]2[C@H](COC[C@H](O)CN2C(=O)Nc2cc(Cl)cc(Cl)c2)O1`: the cytotoxicity call was “inactive”.

For the compound `C[C@H](CO)N1C[C@H](C)[C@@H](CN(C)S(=O)(=O)c2ccc(F)cc2)Oc2ccc(NC(=O)Cn3cnnn3)cc2CC1=O`, the cytotoxicity call was “inactive”.

In the case of `O=C(C[C@H]1C[C@H]2c3cc(NS(=O)(=O)c4ccc(F)cc4)ccc3O[C@H]2[C@@H](CO)O1)NCc1ccc(Oc2ccccc2)cc1`, the cytotoxicity call was “inactive”.

For the compound `O=C(C[C@@H]1C[C@@H]2c3cc(NC(=O)c4ccc5c(c4)OCO5)ccc3O[C@@H]2[C@H](CO)O1)NCc1ccccn1`, the cytotoxicity call was “inactive”.

Turning to `C=CCN1C(=O)[C@]2(O[C@H](CCO)[C@@H]([Si](C)(C)c3ccc(OC)cc3)[C@@H]2C)c2cc(N(C=O)c3ccccc3)ccc21`, the cytotoxicity call is “active”.

For the compound `C#CCOc1ccc(-c2c(C(=O)NC3CCCCC3)oc(OC)c2S(=O)(=O)c2ccc(Cl)cc2)cc1`, the cytotoxicity call is “active”.

Take `CC(=O)O.Cc1c(-c2ccc(O)cc2)n(Cc2ccc(OCCN3CCCCCC3)cc2)c2ccc(O)cc12`: the cytotoxicity call is “active”.

Consider `C[C@@H]1CN([C@H](C)CO)C(=O)c2cccc(NC(=O)c3cnccn3)c2O[C@@H]1CN(C)C(=O)NC1CCCCC1`, for which the cytotoxicity call was “inactive”.

Consider `O=C(C[C@@H]1C=C[C@H](NC(=O)CN2CCOCC2)[C@@H](CO)O1)NCc1cccc(F)c1`, for which the cytotoxicity call was “inactive”.

On to `C[C@@H]1CN([C@H](C)CO)C(=O)c2cc(NC(=O)CCC(F)(F)F)ccc2O[C@H]1CN(C)Cc1ccc(-c2ccccc2)cc1`, for which the cytotoxicity call is “active”.

On to `C[C@H](CO)N1C[C@H](C)[C@@H](CN(C)Cc2ccc(-c3ccccc3)cc2)Oc2ccc(NC(=O)CCCCCC(=O)Nc3ccccc3N)cc2CC1=O`, for which the cytotoxicity call was “inactive”.

In the case of `COc1ccc(CCN(C)CCCOc2ccc(S(=O)(=O)c3c(C(C)C)c4ccccc4n3C)cc2)cc1OC`, the cytotoxicity call is “active”.

For `COc1ccc(NC(=O)N(C)C[C@H]2Oc3c(NC(=O)c4ccc(-c5nccs5)cc4)cccc3C(=O)N([C@@H](C)CO)C[C@@H]2C)cc1`, the cytotoxicity call was “inactive”.

Turning to `C[C@H](CO)N1C[C@H](C)[C@H](CN(C)Cc2ccc(C(=O)O)cc2)Oc2c(NC(=O)C3CCOCC3)cccc2C1=O`, the cytotoxicity call was “inactive”.

As to `O=C(CCNCCO)c1ccccc1`, the cytotoxicity call is “inactive”.

Consider `O=C(Nc1cccc2cccnc12)[C@@H]1[C@H](c2ccc(Br)cc2)CC(=O)N1C(=O)OCc1ccccc1`, for which the cytotoxicity call was “inactive”.

As to `COc1cc(C=O)ccc1O`, the cytotoxicity call was “active”.

On to `CC(C)(C)Oc1ccc(O)cc1`, for which the cytotoxicity call is “inactive”.

On to `CN(C)CCCNC(=O)C[C@@H]1CC[C@@H]2[C@H](COc3ccc(NC(=O)c4ccccc4F)cc3C(=O)N2C)O1`, for which the cytotoxicity call was “inactive”.

As for `C[C@@H]1CCCCO[C@H](CN(C)Cc2ccccc2)[C@H](C)CN([C@@H](C)CO)C(=O)c2cc(NC(=O)C3CCCCC3)ccc2O1`, the cytotoxicity call is “inactive”.

For the compound `C[C@@H]1CCCCO[C@@H](CN(C)CC2CC2)[C@H](C)CN([C@@H](C)CO)C(=O)c2cc(NS(=O)(=O)c3ccc(Cl)cc3)ccc2O1`, the cytotoxicity call is “inactive”.

For `O=C(c1cccs1)N1c2ccccc2Sc2ccccc21`, the cytotoxicity call is “inactive”.

Regarding `COc1ccc([Si](C)(C)[C@H]2[C@H](CCn3cc(CCO)nn3)O[C@@]3(C(=O)N(C)c4ccccc43)[C@@H]2C)cc1`, the cytotoxicity call is “inactive”.

`COc1ccc(CN(C)C[C@@H]2OCCCC[C@@H](C)Oc3ccc(NC(=O)Nc4ccc5c(c4)OCO5)cc3C(=O)N([C@H](C)CO)C[C@H]2C)cc1`: the cytotoxicity call was “inactive”.

`COc1ccc(-c2coc3cc(OC)cc(OC)c3c2=O)cc1`: the cytotoxicity call is “inactive”.

Turning to `OC[C@H]1O[C@H](n2cnc3cncnc32)[C@@H](O)[C@@H]1O`, the cytotoxicity call was “active”.

On to `Nc1ccc(C(=O)O)cc1`, for which the cytotoxicity call is “inactive”.

For `C[C@@H]1CN([C@@H](C)CO)C(=O)c2cc(NS(=O)(=O)c3ccc(Cl)cc3)ccc2O[C@H]1CN(C)Cc1ccc(C(F)(F)F)cc1`, the cytotoxicity call is “inactive”.

Take `C[C@@H]1CN([C@@H](C)CO)C(=O)Cc2cc(NC(=O)Cc3ccccc3)ccc2O[C@H]1CN(C)Cc1ccc(Oc2ccccc2)cc1`: the cytotoxicity call is “inactive”.

As for `C[C@H](CO)N1C[C@H](C)[C@H](CN(C)C(=O)Nc2ccc(C(F)(F)F)cc2)Oc2c(NC(=O)NC3CCCCC3)cccc2C1=O`, the cytotoxicity call is “active”.

With `CC(C)(C)NCCCCOc1ccc(Cl)cc1C(C)(C)C`, the cytotoxicity call is “active”.

With `C[C@@H]1CN([C@@H](C)CO)C(=O)c2cccc(NS(=O)(=O)c3ccccc3)c2O[C@@H]1CN(C)Cc1ccc(Oc2ccccc2)cc1`, the cytotoxicity call is “inactive”.

As for `O=C(C[C@H]1CC[C@@H]2[C@H](COC[C@H](O)CN2S(=O)(=O)c2ccc(Cl)cc2)O1)N[C@@H]1CCN(Cc2ccccc2)C1`, the cytotoxicity call was “inactive”.

As to `C[C@@H]1CN([C@H](C)CO)C(=O)c2cccc(NC(=O)Nc3ccccc3)c2O[C@H]1CN(C)Cc1ccc(C(=O)Nc2ccccc2N)cc1`, the cytotoxicity call is “inactive”.

As for `C[C@@H]1CCCCO[C@@H](CN(C)Cc2ccc(C(=O)Nc3ccccc3N)cc2)[C@@H](C)CN([C@H](C)CO)C(=O)c2cc(NC(=O)c3ccncc3)ccc2O1`, the cytotoxicity call was “inactive”.

`CN1CCCN=C1C=Cc1cccs1.O=C(O)c1cc2ccccc2c(Cc2c(O)c(C(=O)O)cc3ccccc23)c1O`: the cytotoxicity call is “inactive”.

In the case of `C[C@@H]1CN([C@H](C)CO)C(=O)c2cc(NS(=O)(=O)c3ccc(Cl)cc3)ccc2O[C@@H](C)CCCCO[C@@H]1CN(C)Cc1ccc(Cl)c(Cl)c1`, the cytotoxicity call was “active”.

Take `COc1ccc(NC(=O)Nc2ccc3c(c2)C(=O)N([C@@H](C)CO)C[C@H](C)[C@@H](CN(C)C(=O)Nc2ccccc2)OCCCC[C@H](C)O3)cc1`: the cytotoxicity call was “inactive”.

`CCc1nc2c(OCC(=O)c3ccc(Cl)cc3Cl)cccn2c1N(C)C(=O)COc1ccccc1`: the cytotoxicity call was “active”.

Consider `COc1ccc(S(=O)(=O)N(C)C[C@H]2OCc3cn(nn3)CCCC(=O)N([C@H](C)CO)C[C@H]2C)cc1`, for which the cytotoxicity call was “inactive”.

Take `COc1ccc(S(=O)(=O)N2C[C@@H](O)COC[C@@H]3O[C@@H](CC(=O)N[C@@H]4CCN(Cc5ccccc5)C4)CC[C@H]32)cc1`: the cytotoxicity call was “inactive”.

Turning to `C[C@@H]1CCCCO[C@H](CN(C)S(=O)(=O)c2ccc(Cl)cc2)[C@H](C)CN([C@H](C)CO)C(=O)c2cc(NC(=O)NC3CCCCC3)ccc2O1`, the cytotoxicity call was “active”.

For `O=C(O)Cc1ccc(O)c(O)c1`, the cytotoxicity call was “inactive”.

In the case of `COCC#Cc1ccc2c(c1)O[C@@H](CN(C)S(=O)(=O)c1ccc(OC)cc1)[C@H](C)CN([C@H](C)CO)S2(=O)=O`, the cytotoxicity call is “inactive”.
